Screening data: PubChem, University of Kansas High Throughput Screening Laboratory
Rows were chosen to be rich in hits. Some 3.6% of all compounds tested hit in one or more screens of this group.
Pf apPOL block: Pf-apPOL DNA polymerase inhibition | AID 1794808 | inhibition, % at 10 µM | actives 0.25% (n = 210,000) | Recombinant Pf-apPOL, molecular beacon fluorescence, 1.5 h
mHTT-CaM PPI inh: mHTT-calmodulin interaction abrogation. inhibition, % at 15 µM. AlphaScreen His-mHTT/GST-CaM binding, luminescence. P42858. actives 3.6% (n = 190,000);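 also: 0% = both proteins with DMSO and 100% = one protein alone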
An asterisk follows results filed as active; / = not tested or not shown; ! = a repeat was not active. Rule as the data show it: active = inhibition above about 50%; inactive = the rest.

SMILES	Pf apPOL block	mHTT-CaM PPI inh
CCOc1ccc(/C=C2/C(=O)ON=C2C)cc1Cl	6	67*
CC(=O)N1CCCN(C2=NS(=O)(=O)C(c3ccc(C)cc3)=C2C)CC1	2	1
Cc1ccc2c(c1)NC(C)(C)c1ssc(=Nc3ccc(Cl)cc3Cl)c1-2	/	62*
O=C(Nc1cc(-c2ccccn2)no1)c1ccccn1	-10	100*
COc1cc(C(CCN2CCCC(C)C2)c2c(OC)cc(OC)c3c(C)cc(=O)oc23)cc(OC)c1OC (configuration not stated)	-11	14
O=c1cc(CO)oc(C(Nc2ccccn2)c2cccc([N+](=O)[O-])c2)c1O (configuration not stated)	10	14
CS(=O)(=O)N1CCC(C(=O)N(CC2CCCO2)c2nc3c(F)cccc3s2)CC1 (configuration not stated)	-3	-3
O=C(CCS(=O)(=O)Cc1ccccc1F)NCCN1CCCC1	-14	4
Nc1nc2ccccc2n1CCOc1ccc(Br)cc1	-2	73*
Nc1c(C(=O)NCCc2ccc(Cl)cc2)nnn1-c1ccc2c(c1)OCCO2	-4	1
Cc1ccc(C(=O)N2CCC(c3nc(CNC(=O)C4CC4)cs3)CC2)cc1F	2	-5
CC(/C=C1\N=C(c2ccc(C)c([N+](=O)[O-])c2)OC1=O)=C\c1ccccc1	0	3
N#CC1=C(N)OC2=C(CC/C2=C\c2ccccc2)C1c1ccccc1 (configuration not stated)	0	90*
COc1ccccc1CNC(=O)C1c2ccccc2CC(=O)N1Cc1ccccc1 (configuration not stated)	1	100*
Cc1cccc(C)c1OCCCN(C)C	2	-4
COc1ccccc1C1N(c2ccc(Cl)c(Cl)c2)C(=O)N2CCCN12 (configuration not stated)	-2	100*
Cc1ccc(Cl)cc1NC(=O)N1CCC2(CC1)Nc1cc(F)ccc1-n1cccc12	0	29
O=C(Cc1c(F)cccc1Cl)N1CC(=O)N(CCc2ccccc2)C(=O)C1	0	-1
CN1C(=O)CCc2cc(C(=O)NCc3ccccn3)ccc21	-14	-4
Cc1ncc(CO)c2cc(C(=O)Nc3cccc(F)c3)c(=Nc3ccccc3)oc12	0	0
CCCc1nnc(NC(=O)C(CC)Sc2nnnn2-c2ccccc2)s1 (configuration not stated)	-3	-2
COc1cccc(C2N(c3ccccn3)C(=O)C3CCCN32)c1OC (configuration not stated)	-2	-3
Cc1[nH]c2ccccc2c1C(C[N+](=O)[O-])c1ccco1 (configuration not stated)	-4	37
O=C(NCCCN1CCCC1)c1cc2n(n1)CCCN(Cc1ccc(Cl)cc1)C2=O	-5	52*
Cc1ccccc1OCC(=O)N1CCC(c2nc3ccncc3n2C)C1 (configuration not stated)	-5	3
SMILES	Pf apPOL block	mHTT-CaM PPI inh
O=C(Cc1cccs1)N1CCc2nc3cc(-c4ccccc4Cl)[nH]n3c(=O)c2C1	25	52*
COc1cc(C2C3=C(CC(C)(C)CC3=O)NC3=C2C(=O)c2ccccc23)cc(OC)c1OC (configuration not stated)	-1	61*
CC1CCN(C(=O)c2cn3c(n2)COCC3)CC1	-4	-13
Cc1cc(NC(=O)CSc2nc3ccccc3c(=O)n2Cc2ccc3c(c2)OCO3)no1	-2	1
COc1cc(NC(=O)C2(C)Oc3cccnc3N(C)C2=O)cc(OC)c1 (configuration not stated)	-1	-3
COc1cc([N+](=O)[O-])cc2c1NC(c1cccc(Cl)c1Cl)C1CC=CC21 (configuration not stated)	7	16
O=C(Nc1cccc2cccnc12)C(=O)Nc1cccc2cccnc12	2	-2
O=C(Nc1c2c(nn1-c1ccccc1)CSC2)C1CC1	-4	22
O=S(=O)(Nc1ccc2c(c1)oc1ccccc12)c1ccc2ccccc2c1	/	77*
COc1ccc(NC(=O)CSc2nc3nc(C)c(Cc4ccccc4C)c(C)n3n2)cc1OC	-8	55*
COc1cc(C=Nc2ccccc2O)c([N+](=O)[O-])cc1OC	-6	86*
Cc1ccc(S(=O)(=O)N2CCc3nc(NC(=O)c4cccnc4)sc3C2)cc1	-4	-1
O=C(CSc1nnc(-c2ccco2)o1)Nc1cccc([N+](=O)[O-])c1	-3	-6
O=C(NCc1ccc(Br)cc1)c1nnn2c1COC(c1ccc(Cl)cc1)C2 (configuration not stated)	-6	-3
COc1cc(/C=C/c2ccc3cccc(O)c3n2)c(Cl)cc1O	-6	63*
COc1cc(NCc2cc(OC)c(O)c([N+](=O)[O-])c2)cc(OC)c1	3	65*
COc1ccc(NC(=O)CCCOc2cccc(C)c2)c(OC)c1	-1	-7
